Consider 94 molecules from PubChem BioAssay AID1822 (The Scripps Research Institute Molecular Screening Center, 2009).

Molecules are shown by their SMILES. In all, about 290,000 compounds went through this assay and about 3,500 (1.2%) were called active. The list comes from a sample in which actives are over-represented; it also holds similar structures and randomly drawn compounds. A number with no mark means an inactive call.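 How the source made its calls: active means inhibition above the campaign mean inhibition over all tested compounds plus 3 SD (cut at about 28% in these data); inactive means the rest.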

This assay deals with M18 aspartyl aminopeptidase (Plasmodium falciparum 3D7). Description: PfM18AAP inhibitors, malaria aminopeptidase, primary screen, biochemical, QFRET, recombinant enzyme (AID 1822).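 Further: 0% = plate median of test compound wells and 100% = 2 mM ZnCl2.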 The following applies: H-Glu-NHMec fluorogenic cleavage, at 7.35 µM, stronger effect = higher value.
As to `CC1C/C(=N/NC(=O)c2cccs2)CC(C)(C)C1` (centres undefined), the inhibition was -19.4%.
Consider `S=C(NCCc1ccccc1)N1CCCCC1`, for which the inhibition is -5.18%.
Turning to `CCOC(=O)c1c(/N=C/C2C(=O)CC(C)(C)CC2=O)sc(C)c1C`, the inhibition was 28.8% (active).
As for `CCOC(=O)CSc1nnc(NC(=O)C2CC(=O)N(c3ccc(F)cc3)C2)s1` (centres undefined), the inhibition was -0.3%.
As for `Cc1nc2sc(C(=O)c3ccccc3)c(N)c2c2c1CCCC2`, the figure is 1.45%; as for `CCOc1ccc(C2C3=C(CCCC3=O)N(CC(=O)O)C3=C2C(=O)CCC3)cc1`, 32.6% (active).
As for `O=C(CSc1nc(-c2ccccc2)cs1)Nc1cccc([N+](=O)[O-])c1`, the figure is 1.5%.
As for `O=c1c2cc(-c3ccccc3)sc2nc2n1N=C(c1cccs1)CS2`, the figure is 6.06%; as for `O=C(Nn1cnnc1)c1ccc([N+](=O)[O-])cc1`, 30.2% (active); as for `Cc1ccc(C(=O)NC(=S)NCCN2CCOCC2)cc1`, -7.16%.
Regarding `Cc1cccn2c(=O)c3cc(C(=O)NCCN4CCOCC4)c(=N)n(Cc4cccnc4)c3nc12`, the inhibition was 7.09%.
The result for `CC(C)Cn1c(N2CCN(C(=O)/C=C/c3ccccc3)CC2)nc2ccccc21` reads 2%.
The result for `Cc1onc(-c2ccccc2)c1C(=O)NNC(=S)NC(=O)c1ccc(F)cc1` reads 38.2% (active).
As for `O=C(CSc1ccc(/C=N/NC(=O)c2cccc(F)c2)o1)Nc1ccccc1`, the inhibition is 6.13%.
The result for `CC1CCN(C(=O)CCc2nnc3ccc(NCc4ccco4)nn23)CC1` reads 23.2%; that for `CCN(CC)c1ccc(C(=O)NNC(=O)CCc2nc3ccccc3c(=O)[nH]2)cc1`, -7.26%; that for `CC1CCN(C(=O)c2ccc3c(c2)NC(=O)CN3)CC1`, 31.9% (active).
The result for `Cc1ccnc(SCC(N)=O)n1` reads 3.17%; that for `CC1CN(C(=O)CCC(=O)NCCCN2CCC(Cc3ccccc3)CC2)c2cc(Cl)ccc2O1` (centres undefined), -5.3%.
The result for `CC(C)(C)C(=O)OCc1nc(-c2ccc(O)c(O)c2)cs1` reads 58.2% (active); that for `CCOC(=O)c1c(-c2ccccc2)oc2ccc(OCC(N)=O)cc12`, 4.97%; that for `C/C(=N\NC(=O)c1ccccc1F)c1ccccn1`, -8.33%.
For the molecule `C/C(=N\Nc1cccc(C(=O)O)c1)c1ccc2c(c1)Nc1ccccc1S2`, the inhibition was 28.6% (active).
The result for `Cc1ccc(-c2cc(C(=O)NCc3cn(C)nc3C)c3cc(Br)ccc3n2)cc1` reads 0.33%.
As to `COC(=O)c1c(C)oc2ccc(N(C(=O)Oc3ccccc3)S(=O)(=O)c3ccccc3)cc12`, the inhibition is -12.4%.
The result for `CCOc1ccc(C(=O)Nc2ccc(S(=O)(=O)NCC3CCCO3)cc2)cc1OCC` (centres undefined) reads -11.8%; that for `Cc1ccc(S(=O)(=O)NNC(=O)Nc2cccc3ccccc23)cc1`, 10.5%.
The result for `Cc1cc(C)nc(-n2nc(C)cc2NC(=O)c2ccc(Br)o2)n1` reads -3.58%; that for `CCOc1cccc(/C=N/N2C(=O)CSC2=S)c1O`, 38.7% (active).
As for `COc1cccc(N(CC(=O)NCc2ccccc2)C(=O)CCC(=O)Nc2nccs2)c1`, the inhibition is -7.44%.
The result for `CCOC(=O)/C(C#N)=C/c1ccc(N2CCCCC2)cc1` reads 0.72%; that for `Cc1ccc(S(=O)(=O)N(CC(=O)NN=C2CCN(C)CC2)c2ccc(F)cc2)cc1`, -4.43%.
As for `O=C(Nc1ccc2sc3ccccc3c(=O)c2c1)c1ccccc1Cl`, the figure is 3.74%; as for `CCC(C)Sc1nc2c(cnn2-c2ccc(F)cc2)c(=O)[nH]1` (centres undefined), 1.81%.
On to `C=CCn1c(SCc2ccccc2)nc2c1c(=O)[nH]c(=O)n2C`, for which the inhibition was -4.12%.
In the case of `Clc1ccc(N/N=C/c2cccs2)nn1`, the inhibition was 31.6% (active).
As for `CCOc1ccc(C(=O)Nc2cccc(SC)c2)cc1`, the figure is -1.4%.
The result for `O=C(CSC(=S)N1CCOCC1)c1ccccc1` reads 4.44%; that for `O=C(CSc1nc2ccccc2[nH]1)Nc1nc(-c2ccccc2)c(-c2ccccc2)o1`, 1.21%; that for `CSc1nnc(NC(=O)c2nc(S(=O)(=O)Cc3ccc(C)cc3)ncc2Cl)s1`, -15.5%.
As for `COc1ccc(-c2onc3ccc(C(C)=O)cc23)cc1`, the figure is 13.4%; as for `CC1CCN(S(=O)(=O)c2ccc3[nH]c(=O)ccc3c2)CC1`, -0.17%.
`Oc1ccc(-c2csc(Nc3cccnc3)n2)cc1`: the inhibition is 55.7% (active).
Regarding `COc1ccc(CN2CCCC(N3CCc4ccccc4C3)C2)c(O)c1` (centres undefined), the inhibition was 1.47%.
The result for `C[C@H](NC(=O)c1nc[nH]c1C(=O)NCC(=O)OC(C)(C)C)c1ccccc1` reads 1.03%.
The result for `O=C(Nn1cnc2ccccc2c1=O)c1ccc([N+](=O)[O-])cc1Cl` reads -1.63%.
Take `Cc1ccccc1CN1CCC(C(=O)Nc2ccc(Oc3cccnc3)cc2)CC1`: the inhibition was 0.98%.
Turning to `Cn1cccc1C(=O)N1CCc2ccccc2C1`, the inhibition is -5%.
The result for `Cc1ccc(CNC(=O)c2c(-c3ccccc3)noc2C)cc1` reads 12.7%; that for `COc1ccc(NC(=O)C2CCN(S(=O)(=O)c3ccc4[nH]c(=O)oc4c3)CC2)c(OC)c1`, 2.9%.
The result for `O=C(c1cc2cc(Br)cc(Br)c2oc1=O)N1CCOCC1` reads -1.08%.
As for `O=C(Nc1ccccc1)/C(=C\c1ccco1)NC(=O)c1ccco1`, the figure is 8.12%; as for `O=C(CN1CCN(S(=O)(=O)c2cc(Cl)ccc2Cl)CC1)c1ccc(O)c(O)c1`, 71.5% (active).
`CCc1ccc(C(CNc2nc(C(F)(F)F)nc3ccccc23)N(C)C)cc1` (centres undefined): the inhibition was 2.51%.
As for `CCOc1cc(/C=C2\SC(N3CCCC(C)C3)=NC2=O)ccc1O` (centres undefined), the figure is 9.44%; as for `O=C(CO/N=C/c1ccccc1OC(F)F)NC1CCCC1`, 3.38%; as for `O=C1c2cccc3c([N+](=O)[O-])ccc(c23)C(=O)N1CC1CCCO1` (centres undefined), 4.32%.
As for `O=C(CCc1nnc2ccc(NCc3ccco3)nn12)Nc1cc(F)ccc1F`, the figure is 26%; as for `Cn1cncc1COC(=O)c1ccc(Cl)cc1`, -13.9%; as for `COc1ccc(NC(=O)CN(C)C(=O)CNC(=O)C2CCCCC2)cc1`, 5.81%.
The result for `CCOC(=O)c1cc(Sc2ccccc2N)cc(C(=O)OCC)n1` reads 10.8%; that for `CCOC(=O)C1(Cc2cccc(OC)c2)CCCN(C(=O)CCSC)C1` (centres undefined), -2.88%.
With `C=CCOc1cccc(CNCc2cccnc2)c1`, the inhibition is -17.3%.
In the case of `N#Cc1ccsc1NC(=O)CN1CCN(S(=O)(=O)c2cc(Cl)ccc2Cl)CC1`, the inhibition was -4.98%.
The result for `CCCCN(CCCC)CCNC(=O)CN1C(=O)COc2ccc(S(=O)(=O)N3CCOCC3)cc21` reads 7.53%; that for `COc1cc(N2C(=O)CSC2=S)cc(OC)c1OC`, 6.36%; that for `C=CCNC(=S)NNc1ncnc2sc3c(c12)CC(C)(C)OC3`, 30.1% (active).
The result for `CCOc1ccccc1/C=N/Nc1nc2ccccc2o1` reads 2.76%; that for `CC(C)NC(=O)C(=O)N/N=C/c1ccco1`, -9.66%; that for `CCS(=O)(=O)Nc1ccc(C(=O)NCCSc2ccccc2)cc1`, -4.1%.
As for `O=c1cc(Cl)c2ccccc2n1-c1ccccc1`, the figure is 1.05%; as for `COc1ccc(OCc2n[nH]c(=S)n2N)cc1`, 32.5% (active).
For `COc1ccc(N(Cc2cc3ccc(C)cc3[nH]c2=O)S(=O)(=O)c2ccccc2)cc1`, the inhibition is 6.49%.
The result for `COc1ccc(-c2cn(-c3ccc(OC)cc3)c(=S)[nH]2)cc1` reads 24.3%; that for `O=C(NC1Cc2ccccc2C1)c1cc(COc2cccc(C(F)(F)F)c2)on1`, 0.88%.
The result for `S=c1[nH]nc2c3c4c(sc3ncn12)CCCC4` reads 38.3% (active); that for `CC(C)CNC(=O)C(=O)NCC(c1ccc2c(c1)OCO2)N1CCOCC1` (centres undefined), -5.45%.
As for `Cc1ccc(NC(=O)Nc2cccc(C(F)(F)F)c2)nc1`, the figure is -4.58%; as for `O=C(NCc1cccnc1)C12CC3CC(CC(C3)C1)C2`, -7.72%.
Regarding `CN1/C(=C\C=C2\N=C(c3ccc(F)cc3)OC2=O)C(C)(C)c2ccccc21`, the inhibition is -0.7%.
The result for `COc1ccc(C2C3=C(CCCC3=O)N(CC(=O)O)C3=C2C(=O)CCC3)cc1` reads 5.23%; that for `CC(C)C(=O)Nc1nnc(SCC(=O)N2C(C)CCCC2C)s1` (centres undefined), -5.69%; that for `COc1cc(NC(=O)C2=CC(c3ccc(C)cc3)=NS(=O)(=O)N2C)cc(OC)c1OC`, 13.1%.
The result for `S=C(NCCCc1ccccc1)Nc1ccc(Br)cc1` reads -6.24%.
The result for `Nc1ccc2nc3c(=O)[nH]c(=S)[nH]c3nc2c1` reads 28.9% (active); that for `O=C(O)c1ccccc1-c1ccccc1C(=O)Nc1ccccc1Br`, -9.93%.
With `S=c1[nH]nc(COc2ccccc2)n1-c1ccccc1`, the inhibition is 19.1%.
Regarding `Oc1c(C(c2ccco2)N2CCC3(CC2)OCCO3)sc2ncnn12` (centres undefined), the inhibition is 35.8% (active).
With `CCN(CC)c1ccc2cc(C(N)=O)/c(=N\NC(=O)c3ccncc3)oc2c1`, the inhibition was 17.2%.
As for `CCOc1ccc(S(=O)(=O)N2CCN=C2Cc2ccccc2)cc1C`, the figure is -0.06%; as for `CC1=CC(C)(C)N(C(=O)CSc2nnc(-c3ccccc3)o2)c2ccc(C)cc21`, 1.48%; as for `O=C(Nc1ccccc1)Nc1nnc(COc2ccccc2F)s1`, -2.7%.
The result for `Oc1c(Cl)cc(Cl)cc1/C=N/c1ncn[nH]1` reads 45.4% (active).
Regarding `COc1ccc(N2CCN(C(=O)CN3C(=O)COc4ccccc43)CC2)cc1`, the inhibition was -6.46%.

One may read the inhibition as the relative decrease from the control value, in per cent.
